# Reference: PubChem BioAssay AID1159580 (chemical genetic matrix, 2015)
# Among all 5,500 compounds or so, about 2,000 (36%) were called active. Roughly 18% stayed inconclusive and do not appear here. Some of the results follow. Unmarked numbers belong to inactive results. Cut-off read from the data, not from the text of the source: active = normalized growth mostly below about 0.91 (no sharp cut-off); inconclusive = no clear call, values can overlap the other calls; inactive = mostly above about 0.92.
# Assay: chemical genetic growth profiling, strain panel (AID 1159580);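 note: tested at 20 µM; growth read once vehicle control cultures reached saturation at 30 °C; 1 = growth at the plate median or of vehicle wells; lower values mean less growth of the strain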
# Settings: growth OD
smiles,measurement,setting,value
CCCCC(CC)CN1CN(CC(CC)CCCC)CC(C)(N)C1 (centres undefined),normalized growth,"S. cerevisiae deletion strains, locus YJR043C, strain POL32, active compounds read low",0.37 (active)
same,normalized growth,"S. cerevisiae deletion strains, locus YJR075W, strain HOC1, active compounds read low",0.372 (active)
same,normalized growth,"S. cerevisiae deletion strains, locus YKL009W, strain mrt4, active compounds read low",0.939
same,normalized growth,"S. cerevisiae deletion strains, locus YKL068W, active compounds read low",1.01
same,normalized growth,"S. cerevisiae deletion strains, locus YKL085W, strain MDH1 (second series), active compounds read low",0.994
same,normalized growth,"S. cerevisiae deletion strains, locus YKL085W, strain MDH1, active compounds read low",0.994
same,normalized growth,"S. cerevisiae deletion strains, locus YKL160W, strain elf1, active compounds read low",0.373 (active)
same,normalized growth,"S. cerevisiae deletion strains, locus YKL190W, strain CNB1, active compounds read low",0.445 (active)
same,normalized growth,"S. cerevisiae deletion strains, locus YKR001C, strain vps1, active compounds read low",0.0669 (active)
same,normalized growth,"S. cerevisiae deletion strains, locus YKR026C, strain gcn3, active compounds read low",0.059 (active)
same,normalized growth,"S. cerevisiae deletion strains, locus YKR091W, strain srl3, active compounds read low",0.0561 (active)
same,normalized growth,"S. cerevisiae deletion strains, locus YLL001W, strain dnm1, active compounds read low",0.0613 (active)
same,normalized growth,"S. cerevisiae deletion strains, locus YLL026W, active compounds read low",0.0554 (active)
same,normalized growth,"S. cerevisiae deletion strains, locus YLL041C, strain sdh2, active compounds read low",0.0528 (active)
same,normalized growth,"S. cerevisiae deletion strains, locus YLR027C, strain aat2, active compounds read low",0.0535 (active)
same,normalized growth,"S. cerevisiae deletion strains, locus YLR039C, strain RIC1, active compounds read low",0.352 (active)
same,normalized growth,"S. cerevisiae deletion strains, locus YLR058C, strain SHM2, active compounds read low",0.525 (active)
same,normalized growth,"S. cerevisiae deletion strains, locus YLR102C, strain apc9, active compounds read low",0.832 (active)
same,normalized growth,"S. cerevisiae deletion strains, locus YLR221C, strain rsa3, active compounds read low",0.0576 (active)
same,normalized growth,"S. cerevisiae deletion strains, locus YLR258W, strain gsy2, active compounds read low",0.0568 (active)
same,normalized growth,"S. cerevisiae deletion strains, locus YLR262C, strain YPT6 (second series), active compounds read low",0.0741 (active)
same,normalized growth,"S. cerevisiae deletion strains, locus YLR262C, strain YPT6, active compounds read low",0.269 (active)
same,normalized growth,"S. cerevisiae deletion strains, locus YLR268W, strain sec22, active compounds read low",0.484 (active)
same,normalized growth,"S. cerevisiae deletion strains, locus YLR320W, strain mms22, active compounds read low",0.0732 (active)
same,normalized growth,"S. cerevisiae deletion strains, locus YLR330W, strain CHS5, active compounds read low",0.437 (active)
same,normalized growth,"S. cerevisiae deletion strains, locus YLR342W, strain FKS1 (second series), active compounds read low",0.254 (active)
same,normalized growth,"S. cerevisiae deletion strains, locus YLR342W, strain FKS1, active compounds read low",0.0622 (active)
same,normalized growth,"S. cerevisiae deletion strains, locus YLR357W, strain rsc2, active compounds read low",0.114 (active)
same,normalized growth,"S. cerevisiae deletion strains, locus YLR370C, strain arc18, active compounds read low",0.0656 (active)
same,normalized growth,"S. cerevisiae deletion strains, locus YLR371W, strain rom2, active compounds read low",0.23 (active)
same,normalized growth,"S. cerevisiae deletion strains, locus YLR384C, strain iki3, active compounds read low",0.0552 (active)
same,normalized growth,"S. cerevisiae deletion strains, locus YLR418C, strain cdc73, active compounds read low",0.153 (active)
same,normalized growth,"S. cerevisiae deletion strains, locus YML016C, strain PPZ1, active compounds read low",0.743 (active)
same,normalized growth,"S. cerevisiae deletion strains, locus YML032C, strain rad52, active compounds read low",0.407 (active)
same,normalized growth,"S. cerevisiae deletion strains, locus YML120C, strain ndi1, active compounds read low",0.0565 (active)
same,normalized growth,"S. cerevisiae deletion strains, locus YML124C, strain tub3, active compounds read low",0.692 (active)
same,normalized growth,"S. cerevisiae deletion strains, locus YMR058W, strain fet3, active compounds read low",0.0601 (active)
same,normalized growth,"S. cerevisiae deletion strains, locus YMR078C, strain ctf18, active compounds read low",0.802 (active)
same,normalized growth,"S. cerevisiae deletion strains, locus YMR125W, strain sto1, active compounds read low",0.0743 (active)
same,normalized growth,"S. cerevisiae deletion strains, locus YMR129W, active compounds read low",0.0564 (active)
same,normalized growth,"S. cerevisiae deletion strains, locus YMR205C, strain PFK2, active compounds read low",0.0816 (active)
same,normalized growth,"S. cerevisiae deletion strains, locus YMR223W, strain ubp8, active compounds read low",0.316 (active)
same,normalized growth,"S. cerevisiae deletion strains, locus YMR231W, strain pep5, active compounds read low",0.0615 (active)
same,normalized growth,"S. cerevisiae deletion strains, locus YMR263W, strain SAP30, active compounds read low",0.489 (active)
same,normalized growth,"S. cerevisiae deletion strains, locus YMR307W, strain GAS1, active compounds read low",0.162 (active)
same,normalized growth,"S. cerevisiae deletion strains, locus YNL067W, strain RPL9B, active compounds read low",0.605 (active)
same,normalized growth,"S. cerevisiae deletion strains, locus YNL071W, strain lat1, active compounds read low",0.058 (active)
same,normalized growth,"S. cerevisiae deletion strains, locus YNL128W, strain TEP1, active compounds read low",0.288 (active)
same,normalized growth,"S. cerevisiae deletion strains, locus YNL153C, strain GIM3, active compounds read low",0.356 (active)
same,normalized growth,"S. cerevisiae deletion strains, locus YNL209W, strain ssb2, active compounds read low",0.0575 (active)
same,normalized growth,"S. cerevisiae deletion strains, locus YNL233W, strain BNI4, active compounds read low",0.26 (active)
same,normalized growth,"S. cerevisiae deletion strains, locus YNL248C, strain rpa49, active compounds read low",0.0852 (active)
same,normalized growth,"S. cerevisiae deletion strains, locus YNL250W, strain rad50, active compounds read low",1.01
same,normalized growth,"S. cerevisiae deletion strains, locus YNL271C, strain bni1, active compounds read low",0.997
same,normalized growth,"S. cerevisiae deletion strains, locus YNL298W, strain CLA4, active compounds read low",1.01
same,normalized growth,"S. cerevisiae deletion strains, locus YNL307C, strain MCK1, active compounds read low",0.262 (active)
same,normalized growth,"S. cerevisiae deletion strains, locus YNL322C, strain KRE1 (second series), active compounds read low",0.0601 (active)
same,normalized growth,"S. cerevisiae deletion strains, locus YNL322C, strain KRE1, active compounds read low",0.336 (active)
same,normalized growth,"S. cerevisiae deletion strains, locus YNR049C, strain mso1, active compounds read low",0.0593 (active)
same,normalized growth,"S. cerevisiae deletion strains, locus YNR052C, strain pop2, active compounds read low",0.0951 (active)
same,normalized growth,"S. cerevisiae deletion strains, locus YOL006C, strain TOP1, active compounds read low",0.196 (active)
same,normalized growth,"S. cerevisiae deletion strains, locus YOL012C, strain htz1",0.192
same,normalized growth,"S. cerevisiae deletion strains, locus YOL147C, strain pex11, active compounds read low",0.497 (active)
same,normalized growth,"S. cerevisiae deletion strains, locus YOR001W, strain rrp6, active compounds read low",0.0714 (active)
same,normalized growth,"S. cerevisiae deletion strains, locus YOR061W, strain CKA2, active compounds read low",0.583 (active)
same,normalized growth,"S. cerevisiae deletion strains, locus YOR069W, strain VPS5, active compounds read low",0.736 (active)
same,normalized growth,"S. cerevisiae deletion strains, locus YOR070C, strain gyp1, active compounds read low",0.0567 (active)
same,normalized growth,"S. cerevisiae deletion strains, locus YOR080W, strain dia2, active compounds read low",0.0601 (active)
same,normalized growth,"S. cerevisiae deletion strains, locus YOR083W, strain WHI5, active compounds read low",0.0602 (active)
same,normalized growth,"S. cerevisiae deletion strains, locus YOR106W, strain vam3, active compounds read low",0.0665 (active)
same,normalized growth,"S. cerevisiae deletion strains, locus YOR136W, strain idh2, active compounds read low",0.607 (active)
same,normalized growth,"S. cerevisiae deletion strains, locus YOR144C, strain elg1, active compounds read low",0.662 (active)
same,normalized growth,"S. cerevisiae deletion strains, locus YOR184W, strain ser1, active compounds read low",0.325 (active)
same,normalized growth,"S. cerevisiae deletion strains, locus YOR265W, strain rbl2, active compounds read low",0.0536 (active)
same,normalized growth,"S. cerevisiae deletion strains, locus YOR270C, strain vph1, active compounds read low",0.0981 (active)
same,normalized growth,"S. cerevisiae deletion strains, locus YOR290C, strain snf2, active compounds read low",0.0607 (active)
same,normalized growth,"S. cerevisiae deletion strains, locus YOR316C, strain cot1, active compounds read low",0.863 (active)
same,normalized growth,"S. cerevisiae deletion strains, locus YPL051W, strain arl3, active compounds read low",0.0603 (active)
same,normalized growth,"S. cerevisiae deletion strains, locus YPL055C, strain LGE1, active compounds read low",0.189 (active)
same,normalized growth,"S. cerevisiae deletion strains, locus YPL078C, strain atp4, active compounds read low",0.0642 (active)
same,normalized growth,"S. cerevisiae deletion strains, locus YPL106C, strain sse1, active compounds read low",0.0997 (active)
same,normalized growth,"S. cerevisiae deletion strains, locus YPL240C, strain hsp82, active compounds read low",0.0539 (active)
same,normalized growth,"S. cerevisiae deletion strains, locus YPL241C, strain CIN2, active compounds read low",0.733 (active)
same,normalized growth,"S. cerevisiae deletion strains, locus YPR119W, strain clb2, active compounds read low",0.627 (active)
same,normalized growth,"S. cerevisiae deletion strains, locus YPR141C, strain kar3, active compounds read low",1.01
same,normalized growth,"S. cerevisiae deletion strains, locus YPR163C, strain tif3, active compounds read low",0.178 (active)
same,normalized growth,"S. cerevisiae deletion strains, locus YPR167C, strain met16, active compounds read low",0.533 (active)
same,normalized growth,"S. cerevisiae deletion strains, strain wtn01, active compounds read low",0.425 (active)
same,normalized growth,"S. cerevisiae strains, strain wild type, active compounds read low",0.21 (active)
